Measured values as given in PubChem BioAssay AID1159580 (chemical genetic matrix, 2015).
Several values for one entry are separate records, joined by “and”; a condition that tells them apart may be missing. Equal entries are not always repeated. Hit rate of the full screen: of about 5,500 compounds, about 2,000 (36%) were called active. Another 18% or so got no clear call; they are omitted. Cut-off read from the data, not from the text of the source: active = normalized growth mostly below about 0.91 (no sharp cut-off); inconclusive = no clear call, values can overlap the other calls; inactive = mostly above about 0.92. This is one part of the list.

Test: chemical genetic growth profiling, strain panel (AID 1159580);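 note: tested at 20 µM; growth read once vehicle control cultures reached saturation at 30 °C; 1 = growth at the plate median or of vehicle wells; lower values mean less growth of the strain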
Settings: S. cerevisiae deletion strains, growth OD

Measured: normalized growth

OC[C@H]1O[C@@H](O[C@@H]2[C@@H](CO)O[C@](O)(CO)[C@H]2O)[C@H](O)[C@@H](O)[C@H]1O
inactive: locus YAL021C, strain ccr4, stronger effect = lower value 1.02 | locus YAL026C, strain drs2, stronger effect = lower value 1.01 | locus YAL030W, strain snc1, stronger effect = lower value 1 | locus YBL061C, strain skt5, stronger effect = lower value 1.02 | locus YBR009C, strain hhf1, stronger effect = lower value 1.01 | locus YBR021W, strain FUR4, stronger effect = lower value 0.983 | locus YBR023C, strain chs3, stronger effect = lower value 0.995 | locus YBR171W, strain sec66, stronger effect = lower value 1.02 | locus YBR229C, strain ROT2, stronger effect = lower value 0.986 | locus YBR231C, strain swc5, stronger effect = lower value 1.01 | locus YBR279W, strain paf1, stronger effect = lower value 1.02 | locus YCL011C, strain gbp2, stronger effect = lower value 1.01 | locus YCL016C, strain dcc1, stronger effect = lower value 0.985 | locus YCL029C, strain bik1, stronger effect = lower value 0.988 | locus YCL069W, strain vba3, stronger effect = lower value 1.01 | locus YCR088W, strain abp1, stronger effect = lower value 1 | locus YDL005C, strain med2, stronger effect = lower value 1.03 | locus YDL035C, strain GPR1, stronger effect = lower value 1.01 | locus YDL040C, strain nat1, stronger effect = lower value 1.01 | locus YDL074C, strain BRE1, stronger effect = lower value 1 | locus YDL101C, strain DUN1, stronger effect = lower value 0.988 | locus YDL185W, strain tfp1, stronger effect = lower value 0.992 | locus YDL192W, strain arf1, stronger effect = lower value 0.993 | locus YDR001C, strain nth1, stronger effect = lower value 1.01 | locus YDR069C, strain doa4, stronger effect = lower value 1.02 | locus YDR101C, strain arx1, stronger effect = lower value 1.01 | locus YDR137W, strain rgp1, stronger effect = lower value 1.01 | locus YDR150W, strain NUM1, stronger effect = lower value 0.995 | locus YDR159W, strain sac3, stronger effect = lower value 1.01 | locus YDR162C, strain NBP2, stronger effect = lower value 1.01 | locus YDR195W, strain ref2 1.03 | locus YDR297W, strain sur2, stronger effect = lower value 1.01 | locus YDR318W, strain mcm21, stronger effect = lower value 0.981 | locus YDR334W, strain swr1, stronger effect = lower value 1.01 | locus YDR335W, strain msn5, stronger effect = lower value 1.02 | locus YDR388W, stronger effect = lower value 0.987 | locus YDR392W, strain spt3, stronger effect = lower value 0.949 | locus YDR502C, strain sam2, stronger effect = lower value 0.986 | locus YEL003W, strain gim4, stronger effect = lower value 1.01 | locus YEL037C, strain rad23, stronger effect = lower value 1 | locus YEL061C, strain CIN8 (second series), stronger effect = lower value 1.02 | locus YEL061C, strain CIN8, stronger effect = lower value 0.995 | locus YER015W, strain faa2, stronger effect = lower value 1 | locus YER016W, strain bim1, stronger effect = lower value 1.02 | locus YER110C, stronger effect = lower value 0.979 | locus YER111C, strain swi4, stronger effect = lower value 1 | locus YER155C, strain BEM2 (second series), stronger effect = lower value 1.03 | locus YER155C, strain BEM2, stronger effect = lower value 0.987 | locus YER167W, strain BCK2, stronger effect = lower value 0.995 | locus YFR010W, strain ubp6, stronger effect = lower value 1.02 | locus YGL078C, strain dbp3, stronger effect = lower value 0.963 | locus YGL086W, strain mad1, stronger effect = lower value 1 | locus YGL167C, strain pmr1, stronger effect = lower value 1.02 | locus YGL173C, strain kem1, stronger effect = lower value 1.01 | locus YGL227W, strain vid30, stronger effect = lower value 1.01 | locus YGL240W, strain doc1, stronger effect = lower value 1.03 | locus YGL248W, strain PDE1, stronger effect = lower value 0.983 | locus YGL253W, strain hxk2, stronger effect = lower value 0.99 | locus YGR135W, strain pre9, stronger effect = lower value 0.941 | locus YGR252W, strain gcn5, stronger effect = lower value 0.944 | locus YHR013C, strain ard1, stronger effect = lower value 1.03 | locus YHR027C, strain rpn1, stronger effect = lower value 1.01 | locus YHR030C, strain SLT2, stronger effect = lower value 0.993 and 0.984 | locus YHR079C, strain IRE1 (second series), stronger effect = lower value 0.983 | locus YHR079C, strain IRE1, stronger effect = lower value 0.989 | locus YHR094C, strain hxt1, stronger effect = lower value 0.979 | locus YHR129C, strain ARP1, stronger effect = lower value 0.992 | locus YHR142W, strain chs7, stronger effect = lower value 1 | locus YHR200W, strain rpn10, stronger effect = lower value 0.978 | locus YIL066C, strain RNR3, stronger effect = lower value 0.994 | locus YIL073C, strain SPO22, stronger effect = lower value 0.973 | locus YIL125W, strain kgd1, stronger effect = lower value 0.978 | locus YIR030C, strain dcg1, stronger effect = lower value 0.987 | locus YJL092W, strain hpr5, stronger effect = lower value 1.01 | locus YJL095W, strain BCK1 (second series), stronger effect = lower value 1.01 | locus YJL095W, strain BCK1, stronger effect = lower value 0.977 and 0.994 | locus YJL115W, strain asf1, stronger effect = lower value 1.01 | locus YJL129C, strain trk1, stronger effect = lower value 1.01 | locus YJL134W, strain LCB3, stronger effect = lower value 0.995 | locus YJL154C, strain vps35, stronger effect = lower value 1.02 | locus YJL164C, strain tpk1, stronger effect = lower value 0.984 | locus YJL166W, strain qcr8, stronger effect = lower value 1.01 | locus YJL168C, strain set2, stronger effect = lower value 0.976 | locus YJL187C, strain SWE1 (second series), stronger effect = lower value 0.993 | locus YJR043C, strain POL32, stronger effect = lower value 1.02 | locus YJR066W, strain TOR1, stronger effect = lower value 0.942
